In the OligoGym collection:

Target: ASPRV1
Assay: pooled miR-30 sensor sort-seq; sequence = guide strand
Settings: shRNA
Note: reference of the scale not given here.

**Q.** For TTGAGTCTTTGTCATCAACAGC, which sensor-assay potency score (higher = more potent) is on record?
**A.** Its sensor-assay potency score (higher = more potent) is -1.26.

**Q.** With ATTGATGACTTCAAAGCTGTGC as the sequence, how does the sensor-assay potency score (higher = more potent) read?
**A.** Its sensor-assay potency score (higher = more potent) is 0.217.

**Q.** For TTTCAGGAACCTTAGCTTGGTG, which sensor-assay potency score (higher = more potent) is on record?
**A.** Its sensor-assay potency score (higher = more potent) is -0.909.

**Q.** Which sensor-assay potency score (higher = more potent) does the source give for TTTGTCATCAACAGCAGCTTGA here?
**A.** Its sensor-assay potency score (higher = more potent) is -0.258.

**Q.** TGAGATAGTAGCCCTTACCCAT was tested. Which sensor-assay potency score (higher = more potent) did it give?
**A.** The sensor-assay potency score (higher = more potent) was -0.959.

**Q.** How did the sensor-assay potency score (higher = more potent) turn out when TTGAGGTCATTGATGACTTCAA was run?
**A.** Its sensor-assay potency score (higher = more potent) is -0.277.

**Q.** For TAGCTTGGTGATATGGTCCCAA, which sensor-assay potency score (higher = more potent) is on record?
**A.** Its sensor-assay potency score (higher = more potent) is 0.0777.

**Q.** For TTCAGGAACCTTAGCTTGGTGA, which sensor-assay potency score (higher = more potent) is on record?
**A.** Its sensor-assay potency score (higher = more potent) is -1.12.

**Q.** How did the sensor-assay potency score (higher = more potent) turn out when TTGCCTAGGGACACCGCTGTAT was run?
**A.** Its sensor-assay potency score (higher = more potent) is -1.05.

**Q.** TTCAGCACCATTGGCCACCTTT was tested. Which sensor-assay potency score (higher = more potent) did it give?
**A.** Its sensor-assay potency score (higher = more potent) is -0.724.

Target: ASTE1
Assay: as above
Settings: shRNA

**Q.** TTCATTACTATGATCTTCCACA was tested. Which sensor-assay potency score (higher = more potent) did it give?
**A.** The sensor-assay potency score (higher = more potent) was -0.12.

**Q.** For TTTTCAACCATTAACAACCCAA, which sensor-assay potency score (higher = more potent) is on record?
**A.** The sensor-assay potency score (higher = more potent) was -0.22.

**Q.** How did the sensor-assay potency score (higher = more potent) turn out when TAGCTTTGCTTTGGTCTCGGTG was run?
**A.** Its sensor-assay potency score (higher = more potent) is -0.912.

**Q.** With TAGAACAGCTGGTATTCTGTTT as the sequence, how does the sensor-assay potency score (higher = more potent) read?
**A.** Its sensor-assay potency score (higher = more potent) is -0.362.

**Q.** With TATTCTTCCATGGAACAGCAGA as the sequence, how does the sensor-assay potency score (higher = more potent) read?
**A.** Its sensor-assay potency score (higher = more potent) is -0.626.

**Q.** Which sensor-assay potency score (higher = more potent) does the source give for TAGATATTCATAAAGTTGCTTA here?
**A.** Its sensor-assay potency score (higher = more potent) is -0.483.

**Q.** Which sensor-assay potency score (higher = more potent) does the source give for TTGAATTTGATCTACCTTTTGG here?
**A.** The sensor-assay potency score (higher = more potent) was -0.435.

**Q.** With TTTTTTTTTGAATTTGATCTAC as the sequence, how does the sensor-assay potency score (higher = more potent) read?
**A.** Its sensor-assay potency score (higher = more potent) is -0.318.

**Q.** Which sensor-assay potency score (higher = more potent) does the source give for TTTTTGAATTTGATCTACCTTT here?
**A.** The sensor-assay potency score (higher = more potent) was -0.342.

**Q.** With TTATCTAGTGCTTCGGTAGGGT as the sequence, how does the sensor-assay potency score (higher = more potent) read?
**A.** The sensor-assay potency score (higher = more potent) was 0.589.

**Q.** How did the sensor-assay potency score (higher = more potent) turn out when TTATCTGAAATGTCACATCCTC was run?
**A.** The sensor-assay potency score (higher = more potent) was 0.002.

**Q.** TTGAACTGAAGCAAAGACGGTG was tested. Which sensor-assay potency score (higher = more potent) did it give?
**A.** The sensor-assay potency score (higher = more potent) was 0.0207.
